HepG2 viability – counter-screen for TGF-b inhibitors: cytotoxicity in HepG2 cells. HepG2 CAGA-GFP viability, ATP luminescence, 18 h. AID 588856. Potency, µM (titrated, usually from 46.1 µM), for inactives: at the highest dose activity change, negative = cytotoxicity, most hits filed as cytotoxic. 410,000 tested, 0.76% active
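HepG2 CAGA-GFP cells (1000/well, DMEM with 1% FBS) received compound, then TGF-beta at 500 pg/mL final, and were incubated 18 hours at 37 degrees C. Viability was read by CellTiter-Glo luminescence. Media-only wells were set as complete cell-killing and DMSO as no toxicity.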
S2 tox – cell viability loss in ATXN counter-screen. S2 cells (HEK-293 line with an ATXN2-luciferase reporter) viability, CellTiter-Fluor protease fluorescence, 24 h. Potency, µM (titrated, usually from 56.7 µM), most hits filed as cytotoxic. 400,000 tested, 0.49% active; further: nearly all actives have a fitted effect of over 40% in size
TGFb inhibitor – inhibitors of TGF-b signaling; HepG2 CAGA-GFP TGF-b/SMAD3 reporter, GFP fluorescence, 18 h; TGF-beta stimulated, 500 pg/mL final; Potency, µM (top dose mostly 46.1 µM), for the others: at the highest dose activity, negative = inhibition, usual class: inhibitors; 410,000 tested, 1.2% active; further: on the % scale 0 is the no-effect control and ±100 the full control effect; nearly all actives have a fitted effect of over 65% in size
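HEPG2 CAGA-GFP reporter cells (1000/well, DMEM with 1% FBS) received compounds, then recombinant TGF-beta at 500 pg/mL final for 18 hours at 37 degrees C. Per-cell GFP summed per well was normalised to unstimulated and stimulated DMSO controls before curve fitting.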
ATXN2 expr inh – reduces ATXN2 reporter expression in HEK-293 cells. HEK-293 ATXN2-luciferase reporter, luminescence, 24 h. Potency, µM (doses to about 57 µM), for inactives: at the highest dose activity change, negative = inhibition, hits mostly inhibitors. 360,000 tested, 0.72% active; further: on the % scale 0 is the no-effect control and ±100 the full control effect; nearly all actives have a fitted effect of over 55% in size
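ATXN2-luciferase reporter cells (luciferase flanked by upstream and downstream ATXN2 gene portions) were treated 24 h at 37 °C with compounds at up to 57 uM. SteadyGlo luminescence gave expression; GF-AFC fluorescence gave viability.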
HT1080NT lethal – kills 2HG-producing HT-1080-NT fibrosarcoma cells. Potency, µM (titrated, usually from 46.1 µM), for inactives: top-dose activity, negative = less viability, actives largely listed as cytotoxic. HT-1080-NT fibrosarcoma viability, CellTiter-Glo ATP luminescence, 48 h. 360,000 tested, 1.6% active;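 further: NT is the 2HG producing partner of a matched IDH1 knockdown line; 0% = DMSO-treated cells and -100% = media-only wells without cells; nearly all actives have a fitted effect of over 55% in size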
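Viability of the 2HG-overproducing fibrosarcoma line after 48 hours of compound exposure at 37 degrees C was determined by luminescence with CellTiter-Glo, and concentration-effect curves were then fitted and categorized.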
HT1080 IDH1KD tx – kills HT-1080 cells with IDH1 knockdown. HT-1080 IDH1 knockdown viability, ATP luminescence, 48 h. Potency, µM (top dose mostly 46.1 µM), for inactives: top-dose activity, negative = toxicity, usual class: cytotoxic. 360,000 tested, 2% active. AID 686971;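 further: 0% = DMSO wells and -100% = cell-free medium wells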
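In this qHTS, HT-1080 cells depleted of IDH1 are exposed for 48 h at 37 °C to compound titrations. Toxicity is scored from CellTiter-Glo luminescence, with DMSO as full viability and medium alone as none.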
The depositor's hits bear a star; i = inactive; ? = inconclusive; · = not tested or not shown; [ ] = another dose, or the depositor's remark. Rows were chosen to be rich in hits. Some 3.9% of all compounds tested hit in one or more screens of this group. The call rests on the fitted dose curve; in most records, active means well fitted curve in the direction sought with a large enough effect; inconclusive means small, poorly fitted or top-dose-only effect, or another doubt; inactive means no such curve, though single readings can be large; an effect the other way counts as inactive or inconclusive. Potency means the concentration at half of the fitted maximal effect.

SMILES	HepG2 viability	S2 tox	TGFb inhibitor	ATXN2 expr inh	HT1080NT lethal	HT1080 IDH1KD tx
COc1cc(O)ccc1/C=N/NC(=O)c1ccc([N+](=O)[O-])cc1	-1.9%	i	-1.7%	-9.5%	3.6%	0.0%
CCN(CC)c1ccc(/C=C/c2ccccn2)cc1	0.8%	·	121.0%	·	·	·
CCOC(=O)c1ccccc1NC(=O)CN1CCC(n2nnc3cc(F)ccc32)CC1	5.5%	i	0.8%	-2.3%	20.2%	9.6%
CCC(C)[C@H]1CNCCN1CCc1cc(C(F)(F)F)cc(C(F)(F)F)c1 (stereo partly specified)	-107.6%	?	?	?	-11.9%	-8.4%
Cc1nnc(N=c2ssnc2Cl)o1	-40.0%	?	2.51µM*	?	1.5%	-2.7%
C[C@H](NCc1ccc2c(c1)nc(NC(=O)c1ccc(-c3cn[nH]c3)s1)n2CCc1ccccc1)C(C)(C)C	·	·	·	1.93µM*	·	·
C=CCc1cccc(C=NNC(=O)CN2CCN(Cc3ccccc3)CC2)c1O	·	·	·	19.3µM*	·	·
COc1cccc(C(=O)/C(C#N)=N/Nc2cccc(-c3ccnc(C)n3)c2)c1	-55.7%	?	-25.2%	·	25.9µM*	-28.2%
CC(=O)Nc1cc(O)c2nonc2c1O	0.562µM*	·	0.562µM*	·	·	·
CCOC(=O)COc1cccc2c(=O)n(CC(=O)NCc3ccccc3)ccc12	-3.5%	?	-24.5%	·	0.517µM*	0.461µM*
COc1ccc(-c2oc3cc(O)c(OC)c(O)c3c(=O)c2OC)cc1O	-37.9%	?	?	57.4%	0.411µM*	0.581µM*
N#Cc1ccc(Nc2nc(-c3ccc(O)cc3O)cs2)cc1C(F)(F)F	-110.5%	22.4µM*	?	25.1µM*	?	?
CCOC(=O)N1CCN(C(=O)CN2C(=O)/C(=C\c3cccc(OC)c3)SC2=S)CC1	23.7%	·	25.4%	·	·	·
CCCN1C(=O)c2[nH]nc(-c3ccccc3O)c2C1c1cccc(OCc2ccccc2)c1 (stereo unspecified)	15.8µM*	·	11.2µM*	·	·	·
NC(=O)c1ccc(N=Cc2c(O)ccc3ccccc23)cc1	-14.2%	i	8.9%	-3.1%	-24.0%	?
NC(Cc1ccc(Cl)cc1)c1csc(NC(=O)NCCc2ccccc2)n1 (stereo unspecified)	-110.9%	28.2µM*	?	?	16.4µM*	?
CCCc1[nH]c2ccc(C#N)cc2c1CCC	-114.7%	·	20µM*	?	?	?
CCCCCCCCC[n+]1cccc2c3ccccc3ccc21	15.8µM*	i	1.78µM*	2.24µM*	7.31µM*	10.3µM*
CC[N+](C)(C)c1ccc(/C=C/c2ccnc3ccccc23)cc1	-74.5%	·	11.2µM*	·	·	·
CCc1ccc(C(=O)c2cn(CC(=O)Nc3cc(OC)ccc3OC)c3ccc(Cl)cc3c2=O)cc1	1.4%	i	0.6%	-2.4%	·	·
COc1ccc(N2CCN(C(=O)c3nc(SC)ncc3Cl)CC2)cc1	1.6%	i	15.5%	-7.8%	·	·
COc1ccc2[nH]cc(/C=C/C(=O)c3ccccc3)c2c1	-20.1%	·	?	82.9%	18.4µM*	18.4µM*
CCCCC/C=C\CCC(=O)N[C@H]1[C@H](Oc2c3cc4cc2Oc2ccc(cc2Cl)[C@@H](O[C@@H]2O[C@H](CO)[C@@H](O)[C@H](O)[C@H]2NC(C)=O)[C@@H]2NC(=O)[C@H](NC(=O)[C@@H]4NC(=O)[C@H]4NC(=O)[C@@H](Cc5ccc(c(Cl)c5)O3)NC(=O)[C@H](N)c3ccc(O)c(c3)Oc3cc(O)cc4c3)c3ccc(O)c(c3)-c3c(O[C@H]4O[C@H](CO)[C@@H](O)[C@H](O)[C@@H]4O)cc(O)cc3[C@@H](C(=O)O)NC2=O)O[C@H](CO)[C@@H](O)[C@@H]1O	·	i	·	·	·	·
COc1ccc(CSC(=S)NNc2ccccc2)cc1	1.1%	?	4.8%	·	?	13µM*
C=CC[C@H](CC(=O)N[C@H](CO)Cc1ccccc1)C(=O)N[C@@H](COC(=O)[C@@H](CC=C)CC(=O)OC(C)(C)C)Cc1c[nH]c2ccccc12	-101.7%	·	11.2µM*	?	-20.1%	?
SMILES	HepG2 viability	S2 tox	TGFb inhibitor	ATXN2 expr inh	HT1080NT lethal	HT1080 IDH1KD tx
COC(=O)c1ccccc1NC(=O)c1cc(=O)c2ccc(C)c(C)c2o1	9.5%	i	0.3%	5.6%	·	·
CCOC(=O)c1ccc(NC(=O)COc2ccccc2CNC2CCCC2)cc1	-46.1%	?	-3.7%	?	23.1µM*	23.1µM*
O=C(N/N=C/c1ccc(-c2ccccc2[N+](=O)[O-])o1)c1cncc(Br)c1	-24.3%	i	-6.4%	-6.3%	-2.3%	-13.4%
Oc1ccc(N=Nc2n[nH]c(-c3ccccc3)n2)cc1	-8.4%	?	3.4%	20.6%	1.0%	27.6%
Cc1ccc(S(=O)(=O)N2CCN(c3cc(-c4cccs4)nc4ccccc34)CC2)cc1	-18.8%	·	7.1%	·	·	·
NC(CO)c1csc(NC(=O)Nc2ccccc2Cc2ccccc2)n1 (stereo unspecified)	4.0%	i	15.5%	1.4%	-2.4%	-12.0%
COc1ccc(-c2cc(C)no2)cc1S(=O)(=O)NCc1cccc(C)c1	-18.9%	i	-9.8%	-15.7%	18.4µM*	?
Clc1cccc(CNc2ccn3nc(-c4ccc(OCCN5CCOCC5)cc4)cc3n2)c1	-48.4%	·	11.2µM*	?	16.4µM*	?
COc1ccc(NC(=S)NC(NC(=O)c2cccc(Cl)c2)C(Cl)(Cl)Cl)c([N+](=O)[O-])c1 (stereo unspecified)	-56.1%	?	22.4µM*	?	?	?
CN(CC(=O)Nc1ccc(Cl)cc1)C(=O)c1ccc(S(=O)(=O)Nc2ccccc2)cc1	-33.8%	i	-37.6%	?	13µM*	16.4µM*
Cc1oc2c(C)c3oc(=O)c(CC(=O)N4CCCCC4)c(C)c3cc2c1C	-0.8%	·	-16.5%	·	·	·
C=CC[C@@H](CC(=O)N[C@@H](CO)Cc1ccccc1)C(=O)N[C@H](COC(=O)[C@@H](CC=C)CC(=O)OC(C)(C)C)Cc1c[nH]c2ccccc12	-50.9%	·	?	?	?	?
COc1ccc(-c2noc(CSc3nnc(-c4ccncc4)n3-c3ccc(C)c(C)c3)n2)cc1	-35.3%	·	-17.0%	·	·	·
Cc1cc(C)cc(NC(=O)Cc2noc3ccccc23)c1	-17.0%	i	-12.2%	22.4%	·	·
Cc1ccc(S(=O)(=O)NCC(=O)N/N=C/c2ccccc2O)cc1	-7.4%	i	2.0%	14.1µM*	?	?
CCOc1ccccc1-c1noc(CSc2nnc(-c3ccccc3)n2-c2ccc(OC)cc2)n1	5.0%	i	4.8%	-5.2%	·	·
Cc1ccc(NC(=O)CSc2nnc(-c3ccco3)c(-c3ccco3)n2)cc1	-1.0%	i	-27.4%	-11.3%	7.31µM*	5.17µM*
CN(C(=O)c1ccc(NC(=O)c2ccco2)cc1)c1ccccc1	7.94µM*	·	-2.5%	17.1%	?	?

Screening results (PubChem)
